Measured values from publication PMC5540273 (PLoS ONE, 2017).

Tests used:
Conditions in all cases: concentration: 1 μM,replicates: in singlicate; n = 1
TESK1 = tested on: TESK1
TGFBR1 = tested on: TGFBR1
TGFBR2 = tested on: TGFBR2
TIE1 = tested on: TIE1
TIE2 = tested on: T1, TIE2
T1 construct: gene TEK

TLK1 = tested on: TLK1
TLK2 = tested on: TLK2
TNIK = tested on: TNIK
TNK1 = tested on: TNK1
TNK2 = tested on: TNK2
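Further: KINOMEscan kinase panel screen.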

Compound	%Inh (TESK1)	%Inh (TGFBR1)	%Inh (TGFBR2)	%Inh (TIE1)	%Inh (TIE2)	%Inh (TLK1)	%Inh (TLK2)	%Inh (TNIK)	%Inh (TNK1)	%Inh (TNK2)
CCCC(=O)Nc1n[nH]c2ncccc12 [SB-601436]	5%	0%	0%	0%	0%	0%	0%	0%	0%	0%
NC(=O)c1ccc(-c2cc3ncnc(SCC(=O)O)c3s2)cc1	6%	0%	40%	0%	13%	5%	0%	33%	0%	0%
OCCn1cc(-c2cnc3nnn(Cc4ccc5ncccc5c4)c3n2)cn1	0%	0%	0%	0%	0%	0%	0%	0%	19%	0%
CN(c1cccc(CNc2nc(Nc3ccc4c(c3)CC(=O)N4)ncc2C(F)(F)F)c1)S(C)(=O)=O	0%	0%	0%	75%	42%	16%	3%	75%	57%	67%
CCOC(=O)N1CCC(n2cnc(-c3ccc(F)cc3)c2-c2ccnc(N)n2)CC1 [SB-219952]	12%	23%	10%	12%	10%	26%	2%	32%	21%	12%
Cc1ccc(CC(=O)N2CCc3cc(-c4cn(C)c5ncnc(N)c45)ccc32)cc1 [GSK2634758]	36%	0%	0%	89%	48%	0%	0%	1%	0%	42%
CNC(=O)c1ccccc1Nc1nc(Nc2cccc(CS(C)(=O)=O)c2)ncc1C.O=CO [GSK1520489]	64%	81%	37%	95%	95%	22%	0%	62%	100%	98.9%
Cn1ccc2ncnc(Oc3ccc(NC(=O)Nc4cnn(C(C)(C)C)c4)c(Cl)c3)c21	0%	13%	5%	78%	73%	17%	0%	72%	0%	0%
CCn1c(-c2nonc2N)nc2cncc(CNC3CCNCC3)c21.Cl [SB-747651]	20%	10%	0%	5%	0%	0%	0%	0%	0%	8%
Cn1ccc2ncnc(Oc3ccc(NC(=O)Nc4cc(C(C)(C)C)on4)c(Cl)c3)c21	0%	13%	0%	88%	97.1%	15%	0%	92.5%	0%	0%
O=C(Nc1ccccc1)c1cccc(Oc2ccc3nccn3n2)c1	0%	0%	0%	94.1%	0%	100%	0%	0%	33%	0%
C[C@@H](Oc1cc(-n2cnc3cc(-c4ccncc4)ccc32)sc1C(N)=O)c1ccccc1Cl [GSK479719]	0%	1%	0%	84%	27%	0%	0%	11%	20%	37%
N#Cc1cccc(C(=O)NC2CCN(c3ccnc(Nc4ccc(F)cc4)n3)C2)c1 (centres unmarked) [GSK1379708]	13%	4%	0%	3%	0%	0%	0%	0%	0%	4%
O=C(Nc1n[nH]c2cc(-c3ccco3)ccc12)C1CC1 [SB-737447]	0%	6%	0%	17%	3%	20%	0%	65%	0%	0%
CC(C(=O)NC1CCN(c2ccnc(Nc3ccc(F)cc3)n2)C1)c1ccc(Cl)cc1 (centres unmarked) [GSK1379713]	26%	0%	0%	12%	0%	0%	0%	0%	0%	0%
COc1cccc(OC)c1C(=O)Nc1cccc(-c2nn3ccccc3c2-c2ccnc(Nc3cccc(F)c3)n2)c1 [GSK361065]	1%	0%	17%	19%	12%	19%	0%	6%	31%	29%
O=C(Nc1cccc(C(F)(F)F)c1)c1cccc(Oc2ccc3nccn3n2)c1	7%	0%	0%	39%	0%	3%	0%	0%	36%	0%
